# From publication PMC7862700, “An all-to-all approach to the identification of sequence-specific readers for epigenetic DNA modifications on cytosine”
# Columns and labels:
# Assay in all cases: DAPPL (digital affinity profiling via proximity ligation, sequencing); 10 mM Tris-HCl pH 7.5, 50 mM NaCl, 1 mM DTT, 4% glycerol, room temperature, 30 min; GST-TFs on glutathione beads, 16-mer random dsDNA library, 0.1% formaldehyde crosslink after washing; high values mean tight binding
# FEV = molecular target: T1, FEV (Homo sapiens, UniProt Q99581 1-238); settings: protein: recombinant; tags: N-terminal GST; dsDNA, one strand shown
# T1 sequence: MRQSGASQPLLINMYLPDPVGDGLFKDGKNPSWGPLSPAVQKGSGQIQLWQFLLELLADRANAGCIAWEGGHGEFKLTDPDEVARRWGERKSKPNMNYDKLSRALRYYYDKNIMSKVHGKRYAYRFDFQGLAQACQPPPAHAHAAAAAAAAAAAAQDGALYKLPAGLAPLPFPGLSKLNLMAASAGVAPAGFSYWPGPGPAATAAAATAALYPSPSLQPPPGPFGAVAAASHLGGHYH
# How it was run: (§1)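 Binding signal is each hexamer's read frequency for a factor divided by its frequency in the tag-only sample. The factors were GST-fused human transcription factors from yeast, captured on glutathione beads, DNA-barcoded and pooled with that sample. Pools were incubated with 200 nmole of a random double-stranded 16-mer DNA library in Tris/NaCl/DTT/glycerol buffer at room temperature for 30 min, then washed, crosslinked with 0.1% formaldehyde, proximity-ligated with BsaI/T4 ligase (1 h, 37 °C), PCR-amplified and sequenced on an Illumina NextSeq500.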
# ETV5 = ETV5 (Homo sapiens, UniProt P41161 1-510); settings: protein: recombinant; tags: N-terminal GST; dsDNA, one strand shown
# Sequence of ETV5 (P41161 whole entry): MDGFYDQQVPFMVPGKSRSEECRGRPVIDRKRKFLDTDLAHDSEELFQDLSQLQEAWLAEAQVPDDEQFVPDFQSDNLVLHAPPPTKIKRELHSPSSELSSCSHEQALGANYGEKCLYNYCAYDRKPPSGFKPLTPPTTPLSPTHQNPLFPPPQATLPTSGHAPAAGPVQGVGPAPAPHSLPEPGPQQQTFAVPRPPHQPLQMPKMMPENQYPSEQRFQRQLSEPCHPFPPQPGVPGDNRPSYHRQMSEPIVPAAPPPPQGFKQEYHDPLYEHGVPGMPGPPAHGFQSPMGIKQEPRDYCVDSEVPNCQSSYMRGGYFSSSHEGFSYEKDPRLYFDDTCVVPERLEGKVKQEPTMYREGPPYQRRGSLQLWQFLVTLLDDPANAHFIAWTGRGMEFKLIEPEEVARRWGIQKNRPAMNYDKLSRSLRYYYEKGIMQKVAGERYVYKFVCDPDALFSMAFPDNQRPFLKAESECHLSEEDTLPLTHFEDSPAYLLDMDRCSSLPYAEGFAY
# How it was run: as §1
# HSF1 = HSF1 (Homo sapiens, UniProt Q00613 1-529); settings: protein: recombinant; tags: N-terminal GST; chain copies: 3; dsDNA, one strand shown
# Sequence of HSF1 (Q00613 whole entry): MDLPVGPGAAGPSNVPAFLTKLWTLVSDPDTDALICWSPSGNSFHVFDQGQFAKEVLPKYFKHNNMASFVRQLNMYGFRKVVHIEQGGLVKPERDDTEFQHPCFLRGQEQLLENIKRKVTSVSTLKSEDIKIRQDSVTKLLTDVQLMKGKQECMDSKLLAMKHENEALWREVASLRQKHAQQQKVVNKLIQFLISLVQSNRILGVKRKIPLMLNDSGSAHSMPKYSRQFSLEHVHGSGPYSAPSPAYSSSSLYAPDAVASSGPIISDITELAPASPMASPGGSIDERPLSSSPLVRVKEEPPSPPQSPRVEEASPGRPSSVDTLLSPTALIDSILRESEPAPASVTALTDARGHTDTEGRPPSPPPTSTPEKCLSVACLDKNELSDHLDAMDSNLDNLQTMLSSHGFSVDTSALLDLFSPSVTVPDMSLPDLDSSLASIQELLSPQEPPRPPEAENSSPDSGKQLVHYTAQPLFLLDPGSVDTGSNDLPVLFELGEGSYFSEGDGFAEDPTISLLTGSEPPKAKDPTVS
# How it was run: as §1
# SPIC = molecular target: T2, SPIC (Homo sapiens, UniProt Q8N5J4 1-248); settings: protein: recombinant; tags: N-terminal GST; dsDNA, one strand shown
# T2 sequence: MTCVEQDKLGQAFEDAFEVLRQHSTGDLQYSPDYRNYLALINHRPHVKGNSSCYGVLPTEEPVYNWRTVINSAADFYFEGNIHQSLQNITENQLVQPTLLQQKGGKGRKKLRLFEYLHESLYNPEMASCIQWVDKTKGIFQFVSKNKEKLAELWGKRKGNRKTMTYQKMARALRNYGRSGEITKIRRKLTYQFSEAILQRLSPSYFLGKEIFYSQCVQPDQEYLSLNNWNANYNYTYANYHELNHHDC
# How it was run: as §1
# ELF4 = ELF4 (Homo sapiens, UniProt Q99607 1-663); settings: protein: recombinant; tags: N-terminal GST; dsDNA, one strand shown
# Sequence of ELF4 (Q99607 whole entry): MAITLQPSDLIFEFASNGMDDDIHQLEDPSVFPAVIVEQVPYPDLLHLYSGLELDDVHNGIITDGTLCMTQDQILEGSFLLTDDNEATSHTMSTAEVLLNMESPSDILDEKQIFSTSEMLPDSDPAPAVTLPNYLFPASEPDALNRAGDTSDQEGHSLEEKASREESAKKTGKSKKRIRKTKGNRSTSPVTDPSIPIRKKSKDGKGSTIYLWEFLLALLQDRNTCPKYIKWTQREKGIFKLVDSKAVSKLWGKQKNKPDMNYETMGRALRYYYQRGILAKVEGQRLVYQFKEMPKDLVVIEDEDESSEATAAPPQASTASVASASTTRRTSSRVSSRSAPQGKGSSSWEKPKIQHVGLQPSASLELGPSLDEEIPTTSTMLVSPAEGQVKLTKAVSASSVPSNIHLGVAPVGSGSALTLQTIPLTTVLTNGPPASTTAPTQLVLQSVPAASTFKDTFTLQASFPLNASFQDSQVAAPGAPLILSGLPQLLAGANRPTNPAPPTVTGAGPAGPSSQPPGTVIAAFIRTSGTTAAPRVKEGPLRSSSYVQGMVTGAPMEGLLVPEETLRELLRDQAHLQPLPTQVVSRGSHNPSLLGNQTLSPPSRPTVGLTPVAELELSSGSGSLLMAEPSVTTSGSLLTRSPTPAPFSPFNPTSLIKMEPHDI
# How it was run: as §1
# ELK4 = molecular target: T3, ELK4 (Homo sapiens, UniProt P28324-2 1-405); settings: protein: recombinant; tags: N-terminal GST; dsDNA, one strand shown
# T3 sequence: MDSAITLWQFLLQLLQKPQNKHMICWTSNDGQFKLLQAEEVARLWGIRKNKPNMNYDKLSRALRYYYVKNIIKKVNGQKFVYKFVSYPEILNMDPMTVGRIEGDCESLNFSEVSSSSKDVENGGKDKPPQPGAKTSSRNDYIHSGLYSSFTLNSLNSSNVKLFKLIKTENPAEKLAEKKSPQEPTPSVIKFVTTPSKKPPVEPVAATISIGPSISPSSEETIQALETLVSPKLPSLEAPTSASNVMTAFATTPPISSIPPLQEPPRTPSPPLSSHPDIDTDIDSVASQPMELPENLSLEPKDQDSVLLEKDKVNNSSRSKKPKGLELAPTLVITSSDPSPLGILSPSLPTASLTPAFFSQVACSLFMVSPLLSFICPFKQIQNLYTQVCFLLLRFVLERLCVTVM
# How it was run: as §1
# ETV2 = molecular target: T4, ETV2 (Homo sapiens, UniProt O00321 1-342); settings: protein: recombinant; tags: N-terminal GST; dsDNA, one strand shown
# T4 sequence: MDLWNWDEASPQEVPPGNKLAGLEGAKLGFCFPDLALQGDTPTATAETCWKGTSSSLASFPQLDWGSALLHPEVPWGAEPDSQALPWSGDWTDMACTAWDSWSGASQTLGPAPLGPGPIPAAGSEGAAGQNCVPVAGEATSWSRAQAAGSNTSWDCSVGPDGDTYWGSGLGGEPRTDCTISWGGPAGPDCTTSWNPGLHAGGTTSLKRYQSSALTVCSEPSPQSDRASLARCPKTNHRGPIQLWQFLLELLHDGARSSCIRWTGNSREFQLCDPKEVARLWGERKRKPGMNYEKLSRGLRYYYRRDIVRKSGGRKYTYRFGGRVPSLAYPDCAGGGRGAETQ
# How it was run: as §1
# ELF3 = molecular target: T5, ELF3 (Homo sapiens, UniProt P78545 1-371); settings: protein: recombinant; tags: N-terminal GST; dsDNA, one strand shown
# T5 sequence: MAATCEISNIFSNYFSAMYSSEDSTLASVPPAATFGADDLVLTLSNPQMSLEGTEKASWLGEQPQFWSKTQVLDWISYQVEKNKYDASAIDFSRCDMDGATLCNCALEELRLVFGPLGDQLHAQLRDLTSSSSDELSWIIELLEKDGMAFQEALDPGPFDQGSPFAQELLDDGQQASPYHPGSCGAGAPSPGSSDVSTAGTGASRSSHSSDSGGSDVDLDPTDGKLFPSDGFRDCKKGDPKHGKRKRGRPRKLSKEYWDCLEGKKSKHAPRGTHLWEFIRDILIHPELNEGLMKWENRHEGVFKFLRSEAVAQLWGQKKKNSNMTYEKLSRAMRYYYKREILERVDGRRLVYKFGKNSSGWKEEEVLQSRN
# How it was run: as §1
# CRX = CRX (Homo sapiens, UniProt O43186 1-299); settings: protein: recombinant; tags: N-terminal GST; dsDNA, one strand shown
# Sequence of CRX (O43186 whole entry): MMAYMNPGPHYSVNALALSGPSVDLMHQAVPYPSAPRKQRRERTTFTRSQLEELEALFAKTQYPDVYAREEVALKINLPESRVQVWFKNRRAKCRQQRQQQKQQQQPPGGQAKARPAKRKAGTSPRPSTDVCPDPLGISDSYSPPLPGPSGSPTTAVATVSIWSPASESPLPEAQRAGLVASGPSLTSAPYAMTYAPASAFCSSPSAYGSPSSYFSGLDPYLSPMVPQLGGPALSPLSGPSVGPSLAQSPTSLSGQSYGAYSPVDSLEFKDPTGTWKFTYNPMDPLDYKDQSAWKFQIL
# How it was run: as §1
# ETV1 = ETV1 (Homo sapiens, UniProt P50549 1-477); settings: protein: recombinant; tags: N-terminal GST; dsDNA, one strand shown
# Sequence of ETV1 (P50549 whole entry): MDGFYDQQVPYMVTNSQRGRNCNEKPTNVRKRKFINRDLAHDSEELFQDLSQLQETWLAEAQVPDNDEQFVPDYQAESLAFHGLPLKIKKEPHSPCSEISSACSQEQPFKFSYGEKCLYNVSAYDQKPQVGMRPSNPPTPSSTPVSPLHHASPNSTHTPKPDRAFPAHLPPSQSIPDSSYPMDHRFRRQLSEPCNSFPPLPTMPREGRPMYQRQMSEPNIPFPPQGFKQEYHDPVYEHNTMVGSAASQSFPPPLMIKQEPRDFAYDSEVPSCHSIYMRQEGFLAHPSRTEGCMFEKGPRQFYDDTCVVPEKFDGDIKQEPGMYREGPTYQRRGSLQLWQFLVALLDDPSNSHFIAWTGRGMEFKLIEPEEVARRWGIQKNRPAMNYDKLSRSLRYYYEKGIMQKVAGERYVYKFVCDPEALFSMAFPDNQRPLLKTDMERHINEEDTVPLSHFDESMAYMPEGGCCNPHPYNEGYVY
# How it was run: as §1
# ERF = molecular target: T6, ERF (Homo sapiens, UniProt P50548 1-548); settings: protein: recombinant; tags: N-terminal GST; dsDNA, one strand shown
# T6 sequence: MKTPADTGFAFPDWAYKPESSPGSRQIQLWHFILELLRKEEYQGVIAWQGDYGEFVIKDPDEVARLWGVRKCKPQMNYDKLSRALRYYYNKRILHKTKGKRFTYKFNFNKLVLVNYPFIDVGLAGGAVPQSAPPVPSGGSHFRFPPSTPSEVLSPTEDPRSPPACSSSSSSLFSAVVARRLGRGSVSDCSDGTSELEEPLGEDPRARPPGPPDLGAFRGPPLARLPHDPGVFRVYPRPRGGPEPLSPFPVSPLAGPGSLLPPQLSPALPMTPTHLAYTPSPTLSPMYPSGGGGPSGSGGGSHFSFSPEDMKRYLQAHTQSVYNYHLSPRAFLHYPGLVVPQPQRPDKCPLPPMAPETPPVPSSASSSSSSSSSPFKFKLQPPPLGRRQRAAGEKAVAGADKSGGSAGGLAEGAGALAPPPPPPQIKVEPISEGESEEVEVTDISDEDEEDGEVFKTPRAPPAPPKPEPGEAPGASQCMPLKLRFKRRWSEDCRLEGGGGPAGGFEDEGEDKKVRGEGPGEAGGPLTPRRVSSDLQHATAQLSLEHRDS
# How it was run: as §1
# ETV3L = molecular target: T7, ETV3L (Homo sapiens, UniProt Q6ZN32 1-361); settings: protein: recombinant; tags: N-terminal GST; dsDNA, one strand shown
# T7 sequence: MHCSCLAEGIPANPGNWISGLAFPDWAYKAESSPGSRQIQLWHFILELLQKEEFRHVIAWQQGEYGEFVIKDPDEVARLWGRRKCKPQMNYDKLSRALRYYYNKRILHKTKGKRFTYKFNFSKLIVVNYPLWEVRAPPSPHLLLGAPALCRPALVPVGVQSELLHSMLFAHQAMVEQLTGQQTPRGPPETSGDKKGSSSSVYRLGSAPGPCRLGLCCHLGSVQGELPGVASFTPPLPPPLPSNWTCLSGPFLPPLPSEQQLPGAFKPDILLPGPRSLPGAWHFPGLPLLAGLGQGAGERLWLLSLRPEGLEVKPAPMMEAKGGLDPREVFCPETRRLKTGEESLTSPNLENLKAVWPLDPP
# How it was run: as §1
# ETS2 = molecular target: T8, ETS2 (Homo sapiens, UniProt P15036 1-469); settings: protein: recombinant; tags: N-terminal GST; dsDNA, one strand shown
# T8 sequence: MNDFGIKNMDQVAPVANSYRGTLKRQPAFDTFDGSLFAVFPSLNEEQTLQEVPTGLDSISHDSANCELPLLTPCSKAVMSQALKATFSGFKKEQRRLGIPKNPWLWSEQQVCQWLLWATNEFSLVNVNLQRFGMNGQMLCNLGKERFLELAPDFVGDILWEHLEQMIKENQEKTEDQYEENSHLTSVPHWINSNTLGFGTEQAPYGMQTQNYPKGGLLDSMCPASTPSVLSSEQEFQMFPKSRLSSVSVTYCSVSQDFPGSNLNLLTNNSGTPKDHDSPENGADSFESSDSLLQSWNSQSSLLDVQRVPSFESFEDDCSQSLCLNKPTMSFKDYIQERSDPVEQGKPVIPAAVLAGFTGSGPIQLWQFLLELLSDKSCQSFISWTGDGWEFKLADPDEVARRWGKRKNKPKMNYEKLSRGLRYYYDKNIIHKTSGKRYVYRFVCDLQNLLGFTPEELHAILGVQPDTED
# How it was run: as §1
# SPDEF = molecular target: T9, SPDEF (Homo sapiens, UniProt O95238 1-335); settings: protein: recombinant; tags: N-terminal GST; dsDNA, one strand shown
# T9 sequence: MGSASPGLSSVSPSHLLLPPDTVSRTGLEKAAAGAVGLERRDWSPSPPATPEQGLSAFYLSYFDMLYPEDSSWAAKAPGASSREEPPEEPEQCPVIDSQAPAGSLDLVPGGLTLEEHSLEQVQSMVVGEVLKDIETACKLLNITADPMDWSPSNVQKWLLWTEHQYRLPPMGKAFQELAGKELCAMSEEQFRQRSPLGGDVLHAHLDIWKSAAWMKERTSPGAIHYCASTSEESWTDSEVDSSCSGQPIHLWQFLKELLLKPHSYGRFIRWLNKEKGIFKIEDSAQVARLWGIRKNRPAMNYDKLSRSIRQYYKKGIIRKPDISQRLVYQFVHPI
# How it was run: as §1
# ETV7 = molecular target: T10, ETV7 (Homo sapiens, UniProt Q9Y603 1-341); settings: protein: recombinant; tags: N-terminal GST; dsDNA, one strand shown
# T10 sequence: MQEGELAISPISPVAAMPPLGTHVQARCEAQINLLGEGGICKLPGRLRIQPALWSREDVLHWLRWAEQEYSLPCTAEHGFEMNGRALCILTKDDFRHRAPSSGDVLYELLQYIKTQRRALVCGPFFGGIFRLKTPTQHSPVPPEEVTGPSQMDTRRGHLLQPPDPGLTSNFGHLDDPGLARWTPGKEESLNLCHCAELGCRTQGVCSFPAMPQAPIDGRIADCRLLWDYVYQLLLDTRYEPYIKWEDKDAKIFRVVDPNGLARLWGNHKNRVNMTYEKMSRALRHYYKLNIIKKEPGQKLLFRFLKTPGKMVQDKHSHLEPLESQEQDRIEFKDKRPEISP
# How it was run: as §1
# ELF5 = molecular target: T11, ELF5 (Homo sapiens, UniProt Q9UKW6-2 1-255); settings: protein: recombinant; tags: N-terminal GST; dsDNA, one strand shown
# T11 sequence: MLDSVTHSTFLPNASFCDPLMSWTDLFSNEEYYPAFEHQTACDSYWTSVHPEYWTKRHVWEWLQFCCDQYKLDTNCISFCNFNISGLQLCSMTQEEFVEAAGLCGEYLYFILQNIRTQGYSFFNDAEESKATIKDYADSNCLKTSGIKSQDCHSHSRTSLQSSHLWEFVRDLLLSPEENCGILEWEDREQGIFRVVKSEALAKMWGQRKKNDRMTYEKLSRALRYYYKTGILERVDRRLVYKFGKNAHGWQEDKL
# How it was run: as §1
# ETV3 = molecular target: T12, ETV3 (Homo sapiens, UniProt P41162-2 1-143); settings: protein: recombinant; tags: N-terminal GST; dsDNA, one strand shown
# T12 sequence: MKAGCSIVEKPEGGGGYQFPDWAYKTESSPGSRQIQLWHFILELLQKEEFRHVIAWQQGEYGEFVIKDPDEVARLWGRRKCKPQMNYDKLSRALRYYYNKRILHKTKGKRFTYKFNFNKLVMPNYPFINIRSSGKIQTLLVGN
# How it was run: as §1
# ETV6 = ETV6 (Homo sapiens, UniProt P41212 1-452); settings: protein: recombinant; tags: N-terminal GST; dsDNA, one strand shown
# Sequence of ETV6 (P41212 whole entry): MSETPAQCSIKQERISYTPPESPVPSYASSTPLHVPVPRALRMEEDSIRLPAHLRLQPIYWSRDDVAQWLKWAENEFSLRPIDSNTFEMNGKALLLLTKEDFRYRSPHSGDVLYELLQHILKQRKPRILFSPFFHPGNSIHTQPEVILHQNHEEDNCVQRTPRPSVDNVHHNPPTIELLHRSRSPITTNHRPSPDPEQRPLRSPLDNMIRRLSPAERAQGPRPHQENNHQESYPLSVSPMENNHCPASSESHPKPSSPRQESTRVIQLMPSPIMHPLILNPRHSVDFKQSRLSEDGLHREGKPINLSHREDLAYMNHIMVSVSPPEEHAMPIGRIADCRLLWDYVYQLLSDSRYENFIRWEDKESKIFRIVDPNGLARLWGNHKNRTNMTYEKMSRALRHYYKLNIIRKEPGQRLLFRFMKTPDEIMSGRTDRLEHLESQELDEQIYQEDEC
# How it was run: as §1
sequence,measurement,setting,value
TAGGCT,binding signal,FEV,"1.25 fold enrichment (6-mer frequency, TF over GST control)"
same,binding signal,ETV5,"1.19 fold enrichment (6-mer frequency, TF over GST control)"
same,binding signal,HSF1,"1.45 fold enrichment (6-mer frequency, TF over GST control)"
same,binding signal,SPIC,"1.29 fold enrichment (6-mer frequency, TF over GST control)"
same,binding signal,ELF4,"1.2 fold enrichment (6-mer frequency, TF over GST control)"
same,binding signal,ELK4,"1.13 fold enrichment (6-mer frequency, TF over GST control)"
same,binding signal,ETV2,"1.09 fold enrichment (6-mer frequency, TF over GST control)"
same,binding signal,ELF3,"1.1 fold enrichment (6-mer frequency, TF over GST control)"
same,binding signal,CRX,"1.99 fold enrichment (6-mer frequency, TF over GST control)"
same,binding signal,ETV1,"1.08 fold enrichment (6-mer frequency, TF over GST control)"
same,binding signal,ERF,"1.37 fold enrichment (6-mer frequency, TF over GST control)"
same,binding signal,ETV3L,"1.16 fold enrichment (6-mer frequency, TF over GST control)"
same,binding signal,ETS2,"1.29 fold enrichment (6-mer frequency, TF over GST control)"
same,binding signal,SPDEF,"1.24 fold enrichment (6-mer frequency, TF over GST control)"
same,binding signal,ETV7,"1.35 fold enrichment (6-mer frequency, TF over GST control)"
same,binding signal,ELF5,"1.09 fold enrichment (6-mer frequency, TF over GST control)"
same,binding signal,ETV3,"1.14 fold enrichment (6-mer frequency, TF over GST control)"
same,binding signal,ETV6,"1.24 fold enrichment (6-mer frequency, TF over GST control)"
